# Rows were chosen to be rich in hits. Some 8% of all compounds tested hit in one or more screens of this group.
# HCMV antiviral = blocks human cytomegalovirus replication; actives 4.5% (n = 410,000); activity change, negative = inhibition, % at 57.5 µM; HFF cells, HCMV-luciferase reporter, 72 h; stronger effect = lower value; in the data active = activity change below about -60%; inconclusive = no clear call, values can overlap the other calls; inactive = above about -39%
#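 Luciferase read-out from HCMV-luciferase-infected HFFs (MOI 1 PFU/cell) 72 h post infection at 37C; compounds added after 16 h cell attachment; activity normalized between buffer-only basal and Salinomycin (10uM) inhibitor controls.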
# HCV inhibitor = inhibitors of hepatitis C virus infection | Huh7.5.1 HCVcc-Cre infection, luciferase reporter, 44 h | Potency, µM (doses to about 41.8 µM), hits mostly inhibitors | actives 3.4% (n = 340,000) | AID 651820; active = well fitted inhibition curve with a large enough effect; inconclusive = small, poorly fitted or top-dose-only effect, or another doubt; inactive = no such curve, though single readings can be large or run the other way
#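 Infectious HCVcc-Cre (~0.5 moi) was added to cells just after compound, with cells seeded 4 h earlier at 1,000 per well. Luciferase activity after 44 h culture reported infection; substrate was incubated 15 min at room temperature before reading.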
# SARS PLpro yeast-1 = SARS-CoV PLP inhibition in yeast. S. cerevisiae expressing SARS-CoV PLpro, growth rescue. Potency, µM (highest dose often 32.9 µM), hits mostly activators. actives 0.19% (n = 330,000). AID 485353; calls by dose curve; also: nearly all actives have a fitted effect of over 55% in size
# Lassa entry inh = Lassa virus entry inhibition; Lassa virus pseudotype entry inhibition, cell reporter; Potency, µM (highest dose often 37.9 µM), most hits filed as inhibitors; actives 1.2% (n = 300,000); calls by dose curve; tested in HEK293 cells; also: nearly all actives have a fitted effect of over 50% in size
# Marburg entry inh = blocks Marburg virus binding to or entry into cells | Potency, µM (titrated, usually from 37.8 µM), actives largely listed as inhibitors | actives 1.8% (n = 300,000) | Marburg virus pseudotyped entry inhibition, cell reporter | AID 540276; calls by dose curve; tested in HEK293 cells
# FMDV inh = foot and mouth disease virus antiviral activity | FMDV antiviral cell-based qHTS | Potency, µM (doses to about 57.9 µM), actives largely listed as inhibitors | actives 1.2% (n = 410,000) | AID 1159524; calls by dose curve; tested in HEK293T cells; also: read-out not given here; nearly all actives have a fitted effect of over 45% in size
# SARS PLpro yeast-2 = Validates SARS-CoV PLpro inhibitor hits in yeast | calls only | actives 19% (n = 1,000) | shares compounds with SARS PLpro yeast-1 | yeast expressing SARS-CoV PLpro, growth phenotype rescue; call rule not given here
# Hits are given with their value; - = inactive; ? = inconclusive; . = not tested or not shown; + = active, no number.
SMILES,HCMV antiviral,HCV inhibitor,SARS PLpro yeast-1,Lassa entry inh,Marburg entry inh,FMDV inh,SARS PLpro yeast-2
O=C(/C=C/c1cccs1)NC(=S)NNC(=O)Cc1cccs1,-,-,?,-,-,-,+
COc1ccc(CC(N)c2csc(NC(=O)c3cccc(OC(F)(F)F)c3)n2)cc1 (centres undefined),-,.,.,.,.,-,.
CCNC(=S)Nc1ccc(C)c(Cl)c1,-,-,?,-,-,-,+
Cc1c(C(=O)NC(=S)Nc2ccccc2N2CCCC2)cccc1[N+](=O)[O-],-,3.5µM,7.1µM,-,-,?,+
CN(C)CCCN(C(=O)c1ccc(S(=O)(=O)N2CCCCCC2)cc1)c1nc2ccc(F)cc2s1,-,?,?,?,?,-,-
O=C(OCC(=O)N1CCN(c2ccccc2)CC1)c1cccc(Cl)c1,-,-,?,-,-,-,-
O=C(N/C(=C\c1cccs1)C(=O)N1CCCCCC1)c1ccccc1,-,-,-,-,-,.,.
Cc1nn(-c2ccccc2)c2c1C(c1ccc(O)c(O)c1)N1C(=N2)C(Nc2ccccc2)=Nc2ccccc21 (centres undefined),-,-,-,-,-,-,.
Cc1ccc2[nH]c(=S)cc(C)c2c1,-,-,22µM,-,-,-,+
CC1CCCC(C)N1NC(=S)Nc1ccc(OC(F)F)cc1 (centres undefined),-,-,?,-,?,-,+
O=P(N1CCCCC1)(N1CCCCC1)C(Cl)(Cl)Cl,-,-,?,-,-,-,-
CCN1CCc2c(sc(NC(=O)c3ccc(S(=O)(=O)N4CCOCC4)cc3)c2C(N)=O)C1,-,-,-,.,.,-,.
CCCCN(CCCNC(=O)c1c(C)oc2nc[nH]c(=O)c12)Cc1ccccc1,-,.,.,-,-,-,.
Cc1ccc(SC(C)C(=O)Nc2c(C)n(C)n(-c3ccccc3)c2=O)cc1 (centres undefined),-,-,?,-,-,-,+
CC(NC(=O)c1ccco1)c1nnc2n1CCN(Cc1ccc(N(C)C)cc1)CC2 (centres undefined),.,.,.,.,.,-,.
Cc1cc(C)cc(C(=O)N2CC(C)SC2=Nc2cccc(S(=O)(=O)N(C)C)c2)c1 (centres undefined),?,?,-,?,?,-,.
COC(=O)C1(O)CC(c2ccccc2)C(C(=O)c2ccccc2)N1c1ccc(Cl)cc1 (centres undefined),-,.,.,.,.,.,.
Cc1ccc(S(=O)(=O)c2nnn3c2nc(N2CCCCC2)c2ccccc23)cc1,-,-,-,-,?,-,.
Cc1cc(/C=C2/NC(=O)N(Cc3ccccc3F)C2=O)c(C)n1C(C)C,-,?,?,-,?,-,-
CCOc1ccc(C(c2c(O)cc(C)n(CCOC)c2=O)N2CCN(c3ccccc3F)CC2)cc1 (centres undefined),-,.,.,-,.,-,.
Cc1cc(-c2csc(N)n2)c(C)n1Cc1ccco1,-,?,-,-,?,-,.
NC(=NCCc1ccccc1)NS(=O)(=O)c1ccc(F)cc1,-,-,?,-,?,-,-
Cc1onc(-c2ccccc2)c1C(=O)NC(=S)NNC(=O)c1ccncc1,-,?,13µM,-,-,-,-
Cc1ccccc1NC(=O)c1ccc(S(=O)(=O)N(C)C)cc1,-,-,-,.,.,-,.
COc1ccc(C(=O)Oc2ccc(=O)n(-c3ccccc3)n2)cc1,-,-,.,-,-,-,+
SMILES,HCMV antiviral,HCV inhibitor,SARS PLpro yeast-1,Lassa entry inh,Marburg entry inh,FMDV inh,SARS PLpro yeast-2
O=C(CS(=O)(=O)Cc1ccccc1)Nc1ccc(Cl)cn1,-,-,-,-,-,-,.
CC1(C)C(=O)C2(CCCCC2)C(=O)OC1c1cccn1-c1ccc([N+](=O)[O-])cc1 (centres undefined),-,-,?,-,-,-,?
Cc1ccc(C(=O)CNc2ccc(C)cc2C)cc1,-,?,-,-,-,-,.
COc1ccc(NC(=O)C2CCN(c3cnccn3)CC2)cc1OC,-,-,-,-,-,-,.
Cc1[nH]c2ccccc2c1/C=N/NC(=O)c1cccc(F)c1,-,-,-,.,.,-,.
CC(C(=O)c1ccccc1)N1C(=O)c2ccccc2C1=O (centres undefined),-,-,?,?,-,-,-
Cc1cccc(C)c1Nc1c(-c2ccccc2F)nc2cccc(C)n12,-,.,.,-,?,?,.

# Source: PubChem
